Laboratory results published in paper PMC8384837, “Expanding the binding specificity for RNA recognition by a PUF domain”.

Experiments:
Test in all cases: yeast three-hybrid, YBZ-1, SC-Leu-His + 0.5 mM 3-AT, 4 days
Settings in all cases: tags: N-Gal4 AD-HA kept; label: inside an RPR1-promoter hybrid RNA with tandem MS2 sites; ssRNA
PUM1 PUF domain R7-QPR = PUM1 PUF domain R7-QPR (Homo sapiens, UniProt Q14671 828-1176, S1079Q;N1080P;E1083R)
Outline: (§1)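 A centromeric plasmid in strain YBZ-1 co-expressed Pumilio-1 PUF domain libraries, randomized at the three base-contacting residues of each repeat, with matching RNA elements; the strain carries a LexA–MS2 coat fusion and a HIS3 reporter. After four days on SC-Leu (input) or SC-Leu-His + 0.5 mM 3-AT (selection), the repeat regions were PCR-amplified and Illumina-sequenced. The interaction score is the log change in variant frequency from input to selection, using log2 and a pseudocount of 1 where absent.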

PUM1 PUF domain R1-HLR = PUM1 PUF domain R1-HLR (Homo sapiens, UniProt Q14671 828-1176, S863H;R864L;Q867R)
Outline: as §1

PUM1 PUF domain R3-LHH = PUM1 PUF domain R3-LHH (Homo sapiens, UniProt Q14671 828-1176, C935L;R936H;Q939H)
Outline: as §1

PUM1 PUF domain R3-QRA = PUM1 PUF domain R3-QRA (Homo sapiens, UniProt Q14671 828-1176, C935Q;Q939A)
Outline: as §1

PUM1 PUF domain R3-QRV = PUM1 PUF domain R3-QRV (Homo sapiens, UniProt Q14671 828-1176, C935Q;Q939V)
Outline: as §1

PUM1 PUF domain R3-VCE = PUM1 PUF domain R3-VCE (Homo sapiens, UniProt Q14671 828-1176, C935V;R936C;Q939E)
Outline: as §1

PUM1 PUF domain R8-RWQ = PUM1 PUF domain R8-RWQ (Homo sapiens, UniProt Q14671 828-1176, N1122R;Y1123W)
Outline: as §1

PUM1 PUF domain R8-IYV = PUM1 PUF domain R8-IYV (Homo sapiens, UniProt Q14671 828-1176, N1122I;Q1126V)
Outline: as §1

PUM1 PUF domain R8-MYR = PUM1 PUF domain R8-MYR (Homo sapiens, UniProt Q14671 828-1176, N1122M;Q1126R)
Outline: as §1

PUM1 PUF domain R5-LYA = PUM1 PUF domain R5-LYA (Homo sapiens, UniProt Q14671 828-1176, C1007L;R1008Y;Q1011A)
Outline: as §1

PUM1 PUF domain R5-SRL = PUM1 PUF domain R5-SRL (Homo sapiens, UniProt Q14671 828-1176, C1007S;Q1011L)
Outline: as §1

Sequence of PUM1 PUF domain R3-LHH (Q14671 828-1176 C935L/R936H/Q939H): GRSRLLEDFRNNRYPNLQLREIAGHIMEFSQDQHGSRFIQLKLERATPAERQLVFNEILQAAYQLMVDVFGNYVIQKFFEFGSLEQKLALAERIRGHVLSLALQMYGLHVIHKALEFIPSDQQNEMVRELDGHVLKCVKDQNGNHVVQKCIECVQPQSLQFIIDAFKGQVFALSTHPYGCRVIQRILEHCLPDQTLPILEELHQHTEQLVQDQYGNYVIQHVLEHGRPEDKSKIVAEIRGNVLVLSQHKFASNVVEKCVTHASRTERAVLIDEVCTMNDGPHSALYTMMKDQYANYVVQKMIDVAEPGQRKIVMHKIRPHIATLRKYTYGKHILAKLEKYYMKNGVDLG
Sequence of PUM1 PUF domain R7-QPR (Q14671 828-1176 S1079Q/N1080P/E1083R): as the sequence (Q14671 828-1176 C935L/R936H/Q939H) above, with L108C, H109R, H112Q, S252Q, N253P, E256R counted along it
Sequence of PUM1 PUF domain R3-QRV (Q14671 828-1176 C935Q/Q939V): as the sequence (Q14671 828-1176 C935L/R936H/Q939H) above, with L108Q, H109R, H112V counted along it
Sequence of PUM1 PUF domain R3-QRA (Q14671 828-1176 C935Q/Q939A): as the sequence (Q14671 828-1176 C935L/R936H/Q939H) above, with L108Q, H109R, H112A counted along it
Sequence of PUM1 PUF domain R5-LYA (Q14671 828-1176 C1007L/R1008Y/Q1011A): as the sequence (Q14671 828-1176 C935L/R936H/Q939H) above, with L108C, H109R, H112Q, C180L, R181Y, Q184A counted along it

GGCUAGAACUAGUGGAUCCCCCGGCGCCCGGCGGCUCGAGCCCGGGUAAGUCUAAAUAGUCUGCAUGCCGCCGGGCGCCAUGCCUGCAGGUCGACUCUAGAAAACAUG
binding signal (PUM1 PUF domain R7-QPR): 1.84 log2 enrichment (interaction score)

GGCUAGAACUAGUGGAUCCCCCGGCGCCCGGCGGCUCGAGCCCGGGUAAGUGUAAAUUGUCUGCAUGCCGCCGGGCGCCAUGCCUGCAGGUCGACUCUAGAAAACAUG
binding signal (PUM1 PUF domain R1-HLR): 2.68 log2 enrichment (interaction score)

GGCUAGAACUAGUGGAUCCCCCGGCGCCCGGCGGCUCGAGCCCGGGUAAGUGUAAGUAGUCUGCAUGCCGCCGGGCGCCAUGCCUGCAGGUCGACUCUAGAAAACAUG
binding signal (PUM1 PUF domain R3-LHH): 5.47 log2 enrichment (interaction score) | binding signal (PUM1 PUF domain R3-QRA): 3.67 log2 enrichment (interaction score) | binding signal (PUM1 PUF domain R3-QRV): 3.59 log2 enrichment (interaction score) | binding signal (PUM1 PUF domain R3-VCE): 3.08 log2 enrichment (interaction score)

GGCUAGAACUAGUGGAUCCCCCGGCGCCCGGCGGCUCGAGCCCGGGUAAGCGUAAAUAGUCUGCAUGCCGCCGGGCGCCAUGCCUGCAGGUCGACUCUAGAAAACAUG
binding signal (PUM1 PUF domain R8-RWQ): 5.71 log2 enrichment (interaction score) | binding signal (PUM1 PUF domain R8-IYV): 2.44 log2 enrichment (interaction score) | binding signal (PUM1 PUF domain R8-MYR): 4.58 log2 enrichment (interaction score)

GGCUAGAACUAGUGGAUCCCCCGGCGCCCGGCGGCUCGAGCCCGGGUAAGUGUUAAUAGUCUGCAUGCCGCCGGGCGCCAUGCCUGCAGGUCGACUCUAGAAAACAUG
binding signal (PUM1 PUF domain R5-LYA): 3.15 log2 enrichment (interaction score) | binding signal (PUM1 PUF domain R5-SRL): 2.41 log2 enrichment (interaction score)
